Screening results deposited in PubChem BioAssay by National Center for Advancing Translational Sciences (NCATS).
Pf Dd2 inh: Plasmodium falciparum Dd2 growth inhibition | P. falciparum Dd2 growth, SYBR Green, 72 h | Potency, µM (series often up to 28.9 µM), for inactives: at the top dose activity, negative = inhibition, most hits filed as inhibitors | actives 4.3% (n = 120,000); active = well fitted inhibition curve with a large enough effect;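 note: plate controls were DMSO vehicle for no effect and reference drug for full effect; nearly all actives have a fitted effect of over 65% in size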
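Infected erythrocytes (Dd2, 0.3% parasitemia, 2.5% hematocrit final) are added to compound in RPMI-1640/Albumax II medium, grown 72 h at 37C in low oxygen, then lysed with saponin/Triton-X containing SYBR Green and read by fluorescence.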
Active calls of the source: *; i = inactive; [ ] = remark or other dose. Only a selection was taken, and hits are over-represented in it overall. Potency is the fitted concentration of half-maximal effect.

SMILES	Pf Dd2 inh
O=C(c1ccccc1OCC1CCCN(C2CCCCCC2)C1)N1CCOCC1 (stereo not drawn)	i
CC1=C[C@@H](CN2CCC[C@H]2CO)[C@H](C(C)C)C[C@H]1Cc1nnc(-c2cncn2C)o1	-33.0%[44.1 µM]
Cc1ccc(OCCn2c(COc3ccc(Cl)cc3)nc3ccccc32)cc1	0.3%
CN(C)C(=O)N1CCCC(c2nc(-c3ccccc3)no2)CCNC(=O)CC1 (stereo not drawn)	7.2%
CC1CCN(C(=O)CSc2n[nH]c(-c3ccc(F)cc3)n2)CC1	-2.9%
COc1cccc(CC(=O)N2CCCC3(C2)NC(=O)N(Cc2ccc(C)cc2)C3=O)c1 (stereo not drawn)	63.0%
COc1cccc(CNCc2cccn2-c2nnc(N3CCN(c4ccccc4)CC3)s2)c1	10µM*
CC#CCn1cc2c3c(cccc31)[C@H](CC(C)C)N[C@H](C(=O)N1CCN(CCO)CC1)C2	10µM*
Cc1cccc(NC(=O)c2ccc3c(c2)N(C)C2CCCCCN2C3=O)c1 (stereo not drawn)	i
O=C1c2cnc(-c3ccccc3)nc2OCCN1Cc1ccccc1	i
COc1ccc(CNC(=O)c2cc(-c3ccc(C)cc3)nc3n[nH]c(-c4ccc(Br)cc4)c23)cc1	73.7%
CCNC(=O)c1cccnc1OC1CCN(C(=O)c2cc(C)ccc2C)C1 (stereo not drawn)	-4.7%
COc1ccc(S(=O)(=O)c2c(Nc3ccccc3F)sc(C(=O)c3cccc(OC)c3)c2N)cc1	11.2µM*
CCc1nc2c(c(-c3ccc(OC)cc3)n1)CN([S+](=O)([O-])c1cccc(OC)c1)CC2	-23.9%
O=C(Nc1ccc2nnc(-c3ccc(C(=O)N4CCSCC4)cc3)n2c1)C1CCC1	2.24µM*
COC[C@H]1CCCN1[C@@H]1[C@H](O)[C@H](CO)O[C@@H]1CNC(=O)Nc1ccccc1	1.9%[44.1 µM]
CCOC(=O)c1ccc(Nc2nc(C(=O)OCC)nc3ccccc23)cc1	i
CS(=O)(=O)N1CCC(NC(=O)c2c(O)cccc2O)CC1	2.7%
CCC1c2nccn2CCCN1C(=O)COC (stereo not drawn)	28.8%
COc1ccc(Cl)cc1C(=O)N1CCC(N2CC3CC(C2)[C@H]2CCCC(=O)N2C3)CC1 (stereo partly drawn)	1.7%
Cc1cc(C)c2[nH]c(C(=O)N3CCN(Cc4ccccc4)C(=O)C3C)c(C)c2c1 (stereo not drawn)	-18.4%
